From PubChem BioAssay
This is a sample that favours compounds with a hit; in the whole collection about 1.9% have one here.
RXFP1 antagonist: blocks the human relaxin receptor RXFP1. activity change, negative = inhibition, % at 57.5 µM. HEK293-RXFP1, relaxin-stimulated cAMP HTRF, 30 min; active compounds read low. 350,000 tested, 0.59% active;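 active = activity change of -60% or lower, but not beyond a set lower limit; inconclusive = change between -60% and -40%, or beyond the set limit; inactive = change above -40%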; note: % is set by controls: 0 for no effect and ±100 for the full control effect
RXFP1 ag: RXFP1 (human) receptor agonism | 370,000 tested, 0.3% active | Potency, µM (highest dose often 57.5 µM), for inactives: at the highest dose activation, usual class: activators | Q9HBX9 | AID 2676 | HEK293T-RXFP1 cAMP TR-FRET, 30 min; response scale: percent of porcine relaxin response, buffer zero; note: potency is the fitted concentration of half-maximal effect; % is set by controls: 0 for no effect and ±100 for the full control effect; nearly all actives have a fitted effect of over 60% in size
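HEK293T cells stably expressing RXFP1 were pretreated with the PDE4 inhibitor Ro 20174, exposed to compounds for 30 min at 37C, lysed, and cAMP was read by TR-FRET. Data normalized to buffer (basal) and 29 nM porcine relaxin (100%).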
Giardia kill: kills Giardia lamblia. Giardia lamblia trophozoite viability. 340,000 tested, 0.15% active. activity change, % at 7.66 µM, hits read low; in the data active = activity change below about -80%; inconclusive = between about -30% and that limit;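 note: parasites exposed to compound for two days anaerobically before the ATP read; % is set by controls: 0 for no effect and ±100 for the full control effect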
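Trophozoite viability was measured as ATP-dependent luminescence, read 15-30 min after reagent addition. Before that, parasites at 100 cells/well were exposed to compounds for 48 h, anaerobically, at 37 deg C.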
NPSR antag: blocks cAMP signaling of the human neuropeptide S receptor | Q6W5P4 | CHO-NPSR cells, cAMP TR-FRET, antagonist mode | Potency, µM (top dose mostly 38.3 µM), without a hit: at the top dose activity change, negative = inhibition, most hits filed as inhibitors | 220,000 tested, 1% active | AID 1461; note: potency is the fitted concentration of half-maximal effect; % is set by controls: 0 for no effect and ±100 for the full control effect; nearly all actives have a fitted effect of over 50% in size
Target sequence (Q6W5P4 whole entry, looked up): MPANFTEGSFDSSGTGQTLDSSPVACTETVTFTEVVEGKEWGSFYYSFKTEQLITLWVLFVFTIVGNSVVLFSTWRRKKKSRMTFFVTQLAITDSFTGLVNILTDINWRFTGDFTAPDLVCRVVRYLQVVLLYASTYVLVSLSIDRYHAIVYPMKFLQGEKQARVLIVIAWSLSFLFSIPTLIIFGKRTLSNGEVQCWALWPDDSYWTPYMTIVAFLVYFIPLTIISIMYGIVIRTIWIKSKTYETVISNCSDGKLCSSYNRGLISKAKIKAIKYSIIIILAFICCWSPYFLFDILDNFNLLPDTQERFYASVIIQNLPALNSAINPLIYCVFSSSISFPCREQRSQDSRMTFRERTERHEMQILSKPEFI
IL-2 act: IL-2 activation | activation, % (series mostly up to about 46 µM) | AID 652025 | IL-2 activation reporter assay, cell-based qHTS; stimulated with anti-CD3/CD4/CD28 beads; in transgenic mouse T cells | 360,000 tested, 0.065% active; in the data active = activation above about 50%; inconclusive = mostly about 30% to 49%; note: 0% is about no effect
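Unstimulated transgenic mouse T cells preincubated 60 min with compound, then stimulated with anti-CD3/anti-CD4-coated beads plus anti-CD28 for 18 h at 37 degrees C. IL-2 response read as EGFP and DsRed fluorescence by plate cytometry.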
BRCA1 expr up: BRCA1 expression activation; MCF7-BRCA1-FFLuc reporter, luminescence, 48 h; response scale: scaled: vehicle 0%, 10 µM genistein 100%; Potency, µM (titrated, usually from 46.1 µM), inactives show at the highest dose activation, hits mostly activators; 380,000 tested, 1.1% active; AID 624202; note: potency is the fitted concentration of half-maximal effect; nearly all actives have a fitted effect of over 80% in size
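MCF7 cells carrying a BRCA1-firefly luciferase reporter (2000 cells/well, phenol-red free MEM) were attached for 2 h at 37 °C, then given compounds for 48 h. Luminescence was read 15 min after luciferase reagent; activity normalized to genistein (10 microM) and DMSO.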
* hit, by the source's call; [ ] = remark or other dose. Unless noted, calls come from the whole dose curve; as a rule, active = well fitted curve in the direction sought with a large enough effect; inconclusive = small, poorly fitted or top-dose-only effect, or another doubt; inactive = no such curve, though single readings can be large; an effect the other way counts as inactive or inconclusive.

What do the screens show for `Cn1cc(/C=C/c2ccnc3ccccc23)c2ccccc21`?
BRCA1 expr up: 0.1%

How did COc1ccc(NC(=S)NC(=O)C2CCCCC2)cc1 do in these assays?
RXFP1 antagonist: -4.3; RXFP1 ag: -0.8%; Giardia kill: 6.2; IL-2 act: -3.7; BRCA1 expr up: 7.94µM*

Results for Cc1ccc(NC(=O)C(=O)NCCc2c[nH]c3ccccc23)cc1C ?
RXFP1 antagonist: -7.7; RXFP1 ag: 1.2%; Giardia kill: 11.6; NPSR antag: -3.9%; IL-2 act: 0.6; BRCA1 expr up: 0.0%

What do the screens show for `OCCN1CCN(c2nc(NCc3ccco3)c3ccccc3n2)CC1`?
RXFP1 antagonist: -14.5; RXFP1 ag: 2.0%; Giardia kill: 18.3; NPSR antag: 23.1%[46.1 µM]; IL-2 act: -0.6; BRCA1 expr up: -4.0%

How did CC(=O)c1ccc(NC(=O)COc2ccccc2-c2nc(-c3cccc(C)c3)no2)cc1 do in these assays?
RXFP1 ag: -2.3%; BRCA1 expr up: 28.3%

Results for CS(=O)(=O)c1ncc(Cl)c(C(=O)Nc2ccc(OC(F)F)cc2)n1 ?
RXFP1 antagonist: -82.4*; RXFP1 ag: 11.9%; Giardia kill: -13.7; IL-2 act: -3.7; BRCA1 expr up: -90.2%

What do the screens show for `O=C(Cc1ccc(OCc2ccccc2)cc1)NO`?
BRCA1 expr up: 59.3%

What do the screens show for `O=C1C(F)=CC(COC(c2ccccc2)(c2ccccc2)c2ccccc2)OC1n1cc(F)c(=O)[nH]c1=O` (configuration not stated)?
RXFP1 antagonist: -83.7*; Giardia kill: 0.8; IL-2 act: -6.3; BRCA1 expr up: -78.9%

What do the screens show for `O=C(Nc1nnc([C@H]2C[C@H](O)[C@@H](CO)O2)s1)Nc1ccccc1F`?
IL-2 act: 0.8; BRCA1 expr up: 92.1%

What do the screens show for `Cc1cccc(-n2cnc(C(=O)NC3CCCCCC3)c2)n1`?
RXFP1 antagonist: -9.0; RXFP1 ag: 0.4%; Giardia kill: -7.1; NPSR antag: -17.6%[46.1 µM]; IL-2 act: -2.4; BRCA1 expr up: 10µM*

How did CN(C)C(=O)CSc1nnc(C23CC4CC(CC(C4)C2)C3)o1 do in these assays?
RXFP1 antagonist: 24.4; RXFP1 ag: 3.1%; Giardia kill: 0.2; NPSR antag: -12.2%[46.1 µM]; IL-2 act: -0.2; BRCA1 expr up: 10µM*

How did O=C(Nc1ccc(NC(=O)C2CC2)cc1)c1ccco1 do in these assays?
RXFP1 antagonist: -3.4; RXFP1 ag: -0.1%; Giardia kill: -24.1; IL-2 act: 0.0; BRCA1 expr up: 3.16µM*

Results for Nc1c(C(=O)NCC2CCCO2)sc2nc3c(c(-c4ccco4)c12)CC/C3=C\c1ccco1 (configuration not stated) ?
RXFP1 antagonist: -102.4*; RXFP1 ag: 1.4%; Giardia kill: 2.5; NPSR antag: -13.1%; IL-2 act: 0.5; BRCA1 expr up: -1.4%

How did CC(C)(C)C(=O)N1CCN(c2ccc(NC(=O)c3ccco3)cc2)CC1 do in these assays?
RXFP1 antagonist: -82.8*; RXFP1 ag: 0.6%; Giardia kill: 2.5; IL-2 act: -0.4; BRCA1 expr up: 36.2%

Results for c1ccc(-c2ccc(-c3csnn3)cc2)cc1 ?
RXFP1 antagonist: -1.4; RXFP1 ag: -1.1%; Giardia kill: 9.8; NPSR antag: -2.0%[46.1 µM]; IL-2 act: 0.2; BRCA1 expr up: 7.94µM*

What do the screens show for `Cc1cccc(-c2nnc(NC(=O)c3ccco3)s2)c1`?
RXFP1 antagonist: -2.2; RXFP1 ag: 8.0%; Giardia kill: -28.5; IL-2 act: -1.8; BRCA1 expr up: inconclusive

How did Cc1cc(C)n2c(Nc3cccc(C(F)(F)F)c3)c(-c3ccsc3)nc2n1 do in these assays?
RXFP1 antagonist: -14.0; RXFP1 ag: 5.0%

How did C[C@@H]1CC(=O)NN=C1c1ccc(NN=C(C#N)C#N)cc1 do in these assays?
RXFP1 antagonist: -14.1
